PubChem BioAssay AID463173 (ICCB-Longwood Screening Facility, Harvard Medical School, 2010)
Out of some 52,000 compounds screened, about 4,300 (8.3%) were called active. This excerpt belongs to a sample that is enriched for actives. Unmarked numbers belong to inactive results. No stated cut-off is given here; in the data, active means survival mostly below about 52% (no sharp cut-off); inactive means mostly above about 56%.

Tested on: DeltatarO mutant
Assay: growth inhibition of S. aureus wild type versus tarO mutant, primary screen, teichoic acid synthesis inhibitors, RN4220, OD600 (AID 463173)
Settings: OD600, 18 h, stronger effect = lower value, screened at 18.75 µg/mL (by protocol)

SMILES | survival
Cc1ccc(OCC(=O)Nc2nnc(SCc3cc(=O)n4cccc(C)c4n3)s2)cc1 | 76%
COc1cccc(CNC(=O)C2CCN(c3ncnc4c3nc3n4CCCCC3)CC2)c1 | 86%
CCC(C(=O)Nc1ccc(C(=O)OC)cc1)n1c(=O)c(-c2ccccc2NC(C)=O)nc2ccccc21 (configuration not stated) | 94%
Cc1nc2nc(C)c(NS(=O)(=O)c3ccc(CC(C)C)cc3)c(=O)n2[nH]1 | 89%
Cc1ccc(-c2nc3ccccn3c2Nc2c(C)cccc2C)o1 | -2% (active)
O=C(NCCc1ccccc1)c1cc(Sc2cccc(Cl)c2)nc2ccccc12 | 88%
CC(=O)Nc1ccc(Nc2nc3ccc(Cl)cc3n3cnnc23)cc1 | 99%
CCCN(C(=O)c1cc2c(=O)oc3ccccc3c2s1)c1ccc(CC)cc1 | 31% (active)
C[N+](C)(C)CCNC(=O)c1ccc(/C=N/O)nc1 | 81%
COc1ccc(NC(=O)C2CCCN(C(=O)c3cnn(-c4ccccc4)c3-n3cccc3)C2)cc1 (configuration not stated) | 70%
Cc1ccc(-c2cc(C(=O)NCc3ccccc3Cl)c3ccccc3n2)cc1C | 68%
Cc1ccc(CSC2=Nc3ccccc3C3=NC(CCC(=O)N4CCN(c5ccccc5)CC4)C(=O)N23)cc1 (configuration not stated) | 85%
CNC(=O)C1CCC(Cn2c(=O)c3sccc3n(CC(=O)Nc3ccc(C)c(C)c3)c2=O)CC1 (configuration not stated) | 70%
CCc1ccc(CNC(=O)c2c(C)oc3ncn(CC(C)C)c(=O)c23)cc1 | 88%
Cc1ccc2c(c1)c(=O)c1ccccc1n2CCCC(=O)Nc1ccc(C)c(C)c1 | 43% (active)
COc1ccc(-c2noc(CSc3nc4ccccc4[nH]3)n2)cc1OC | 62%
Cc1c(C(=O)N(C)C)sc2c1c(=O)n(-c1ccccc1C(F)(F)F)c(=O)n2Cc1cccc(F)c1 | 78%
COc1ccc(NS(=O)(=O)c2nnc(NC(=O)c3ccccc3F)s2)cc1 | 72%
O=C(c1cc(-c2ccccc2)on1)N1CCCCC1 | 95%
COc1ccc(Cn2cc(S(=O)(=O)c3ccc(Cl)cc3)c(=O)c3cc4c(cc32)OCO4)cc1 | 58%
Cc1ccc(C)c(CN2C(=O)CSc3ccc(C(=O)NCCc4ccc(Cl)cc4)cc32)c1 | 49%

SMILES | survival
COc1ccc2c(c1)c1c(c(=O)n(CCc3ccccc3)c(=O)n1Cc1ccc(F)cc1)n2C | 6% (active)
COc1ccc(CNC(=O)CCc2c(C)nn(-c3ccc(N4CCCCC4)nn3)c2C)c(OC)c1 | 52% (active)
CCOC(=O)C(Cc1ccccc1)NC(=O)Cn1nnc(-c2ccc(C)cc2)n1 (configuration not stated) | 59%
O=C(CSc1nc2c([nH]c3ccccc32)c(=O)n1-c1ccccc1F)Nc1cccc(C(F)(F)F)c1 | 74%
CCN(CC)c1ccc(C(=O)N2CCC(c3c[nH]c4ccccc34)(c3c[nH]c4ccccc34)CC2)cc1 | 104%
COCCNC(=O)CSc1nc2ccccc2nc1Cc1ccc(C)cc1 | 78%
COc1ccc(NC(=O)c2ccco2)cc1NC(=O)C(C)(C)Oc1ccc(Cl)cc1 | 40% (active)
CCCCCOC(=O)CSc1nc2sc3c(c2c(=O)n1Cc1ccccc1)CC(C)(C)OC3 | 41% (active)
Cc1cccc(-c2nc(CCNC(=O)Cc3ccccc3)cs2)c1 | 17% (active)
CCOc1ccccc1NC(=O)c1nnn(CC(=O)Nc2ccc(OC)c(OC)c2)c1N | 91%
COc1ccccc1Cc1nc2ccccc2nc1SCC(=O)NCc1ccccc1Cl | 135%
Cc1ccc(CNC(=O)CSc2ccc(-c3sc(-c4ccccc4)nc3C)nn2)cc1 | 93%
Cc1ccc(-c2cc(NC(=O)COc3ccc(Cl)c(C)c3)on2)cc1 | 86%
Cc1cc(C)cc(Nc2nc3cc(Cl)c(Cl)cc3nc2-n2nc(C)cc2C)c1 | 89%
COC(=O)c1ccc(Cl)cc1NC(=O)NCCc1c(C)nn(C)c1C | 81%
Cc1ccc2nc(N3CCC(C(=O)N4CCN(c5cccc(Cl)c5)CC4)CC3)[nH]c2c1 | 68%
O=C(O)CCN1C(=O)CSC1=O | 72%
CCc1cccc(NC(=O)Cn2c(=O)n(CCC(=O)NCC3CCCO3)c(=O)c3cc(OC)c(OC)cc32)c1 (configuration not stated) | 62%
CC(C)(C)c1ccc(CN(Cc2ccco2)c2cnc(S(C)(=O)=O)nc2C(=O)Nc2ccc(F)cc2)cc1 | 102%
Cn1c(=O)[nH]c(=O)c2c1nc(CN1CCN(c3ccccc3F)CC1)n2Cc1ccc(F)cc1 | 122%
CCN(CCCNC(=O)c1cc2cc3cc(OC)ccc3nc2s1)c1cccc(C)c1 | 46% (active)

SMILES | survival
CC(C)Oc1ccc(C(=O)N2CC(=O)Nc3ccc(F)cc3C2c2ccc(F)cc2)cc1 (configuration not stated) | 53%
Cc1cccc(N2CCN(C(=O)c3cccn4c(=O)c5cc(Cl)ccc5nc34)CC2C)c1 (configuration not stated) | 66%
CCCCNC(=O)CN1C(=O)COc2ccc(S(=O)(=O)N3CCCCCC3)cc21 | 80%
CCOc1ccccc1NC(=O)N1CCCC(c2nc3c(nnn3Cc3ccc(C)cc3)c(=O)[nH]2)C1 (configuration not stated) | 82%
CC(C)c1nn2c(=O)cc(COC(=O)CNC(=O)c3ccccc3Cl)nc2s1 | 125%
COc1ccc2cc3cc(C(=O)N4CCN(c5cccc(C(F)(F)F)c5)CC4)sc3nc2c1 | 119%
CCN(CC)c1ccc(NC(=O)C(NS(=O)(=O)c2cccs2)C(C)C)c(C)c1 (configuration not stated) | 141%
COc1ccc2oc(-c3cccc(NC(=O)c4ccc(C#N)cc4F)c3)nc2c1 | 79%
CCN(CC)c1ncnc(Cl)c1Cc1ccc(OC)cc1 | 105%
COc1ccc(C(=O)CSc2nc(C)cc(C)c2C(=O)Nc2ccccc2C)cc1 | 51%
CCOc1ccc(-c2nonc2NC(=O)c2oc3c(C)c(C)ccc3c2C)cc1OCC | 34% (active)
Cc1ccccc1C(=O)Nc1cccc(C(=O)OCc2cc(=O)n3c4c(sc3n2)CCCC4)c1 | 46% (active)
CCCCN(CC)CCNC(=O)CN1C(=O)COc2ccc(S(=O)(=O)N3CCOCC3)cc21 | 86%
CCn1c2ccccc2c2cc(NC(=O)COc3ccc(C)cc3C)ccc21 | -5% (active)
CCOc1ccccc1CNC(=O)CN(c1ccc(C)cc1)S(=O)(=O)N(C)C | 70%
Cc1ccc2onc(CNC(=O)N3CCN(c4cccc(C)c4C)CC3)c2c1 | 48%
CCc1ccc(C2NC(=O)c3[nH]nc(-c4cccc(OC)c4)c32)cc1 (configuration not stated) | 54%
CCn1c(SCC(=O)NC2CCCC2)nnc1-c1ccccc1 | 75%
O=C(NCc1ccccc1)c1ccc(NC(=O)c2nsc3ccccc23)cc1 | 61%
COc1ccc(-c2nc3ccccc3n3c(-c4cccc(C)c4)c4c(=O)n(C)c(=O)n(C)c4c23)cc1 | 71%
